# Laboratory results: PubChem BioAssay
# Active and inactive are the calls of the source. Unless noted, how the calls were made is not given here.
# What was measured:
# [1] = test system: Wnt5a (protein binding on small-molecule microarray); experiment: small molecules binding Wnt5a protein – biophysical, small-molecule microarray, 635/667 nm fluorescence, primary screen (AID 1142); conditions: 635 nm fluorescence, higher = more signal;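 further: fluorescence read at 667 nm with signal to noise per printed feature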
# [2] = ATP-based viability of Huh7 replicon cells – cell-based, CellTiter-Glo luminescence, basal, 48 h, cytotoxicity control for HCV replication inhibitor project, primary screen (AID 1143); conditions: Huh7 HCV replicon, CellTiter-Glo luminescence, 48 h, higher = more signal, called active from +8 up or from −8 down unless noted;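 further: Huh7 hepatoma cells carrying a hepatitis C replication reporter with no stimulus; test concentration not given here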
# [3] = Pseudomonas biofilm growth suppression – PAO1 strain, BacTiter-Glo luminescence, LB-PBS, primary screen (AID 1144); conditions: P. aeruginosa PAO1 biofilm, 12 h, higher = more signal
# [4] = basal CRE-LacZ reporter activity in PC12 – cell-based, unstimulated, primary screen (AID 1145); conditions: no forskolin, luminescence, 4.5 h; higher = more signal, called active from +8 up or from −8 down unless noted
# [5] = forskolin-driven CRE-LacZ activity in PC12 – cell-based, CRE-LacZ reporter, forskolin-stimulated, primary screen (AID 1146); conditions: luminescence, 4.5 h; higher = more signal, called active from +8 up or from −8 down unless noted;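 further: PC12 cells with 6xCRE LacZ reporter stimulated by forskolin 10 µM; beta-galactosidase reporter signal reflecting CREB driven transcription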
# [6] = molecular target: Streptavidin (Streptomyces avidinii) (UniProt P22629); experiment: compounds binding control protein streptavidin – biophysical, small-molecule microarray, 635/667 nm fluorescence, artefact control for SMM compound annotation, primary screen (AID 1147); conditions: higher = more signal;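 further: signal reflects streptavidin binding to arrayed compounds as a control protein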
# Streptavidin (Streptomyces avidinii), sequence (P22629 whole entry, looked up): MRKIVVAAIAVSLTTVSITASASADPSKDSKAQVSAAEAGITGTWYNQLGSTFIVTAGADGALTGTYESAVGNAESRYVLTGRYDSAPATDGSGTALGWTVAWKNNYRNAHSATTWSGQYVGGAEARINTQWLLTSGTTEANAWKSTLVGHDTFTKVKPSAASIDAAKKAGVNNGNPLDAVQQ
# [7] = probe aInhba binding on compound microarray – biochemical, small-molecule microarray, 635/667 nm fluorescence, primary screen (AID 1148); conditions: higher = more signal; small-molecule microarray, probe aInhba, fluorescence unless noted;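 further: score merges 667nm spot fluorescence with signal-to-noise for antibody binding to printed compounds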
# Torsin-1A (Homo sapiens) [8] = molecular target: Torsin-1A (Homo sapiens) (UniProt O14656); experiment: TOR1A wild-type binding on microarray – cell lysate, small-molecule microarray, lysate, 635/667 nm, primary screen (AID 1149); conditions: COS7 hTOR1A-WT lysate, 635 nm fluorescence, higher = more signal
# Torsin-1A (Homo sapiens), sequence (O14656 whole entry, looked up): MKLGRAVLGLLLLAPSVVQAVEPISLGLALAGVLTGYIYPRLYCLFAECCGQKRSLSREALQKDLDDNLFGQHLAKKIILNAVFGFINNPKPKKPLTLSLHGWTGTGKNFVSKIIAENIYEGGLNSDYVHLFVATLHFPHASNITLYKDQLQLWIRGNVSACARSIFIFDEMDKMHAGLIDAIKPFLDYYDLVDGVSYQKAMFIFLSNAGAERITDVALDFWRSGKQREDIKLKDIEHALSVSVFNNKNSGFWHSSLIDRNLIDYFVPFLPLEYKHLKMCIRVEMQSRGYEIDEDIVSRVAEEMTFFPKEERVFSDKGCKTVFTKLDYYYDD
# Torsin-1A (Homo sapiens) [9] = molecular target: Torsin-1A (Homo sapiens) (UniProt O14656); experiment: torsin A mutant lysate binding on microarrays – cell lysate, small-molecule microarray, COS7 lysate, 635/667 nm fluorescence, primary screen (AID 1150); conditions: COS7 hTOR1A mutant lysate, 635 nm fluorescence, higher = more signal;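 further: score pools 667 nm emission and signal to noise measuring lysate protein binding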
# [10] = test system: Sonic hedgehog protein (Shh); experiment: Sonic hedgehog microarray binding compounds – biochemical, small-molecule microarray, 635/667 nm fluorescence, primary screen (AID 1151); conditions: 635 nm fluorescence, higher = more signal;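 further: Shh protein binding to compounds spotted on small-molecule microarray slides; score combines spot fluorescence intensity with signal-to-noise across triplicate slides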
# [11] = optical density shifts of acrAB sulA E. coli – strain DRC41, OD650, 48 h, E. coli filamentation inducer project, primary screen (AID 1152); conditions: higher = more signal, called active from +8 up or from −8 down unless noted;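 further: E. coli MC1000 strain DRC41 lacking acrAB efflux pump and sulA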
# [12] = probe aLefty1 binding on compound microarray – biochemical, small-molecule microarray, 635/667 nm fluorescence, primary screen (AID 1153); conditions: higher = more signal; small-molecule microarray, probe aLefty1, fluorescence unless noted;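 further: score merges spot fluorescence with signal-to-noise ratio from the scanned slide images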
# [13] = plasmodial surface anion channel blockers, osmotic lysis – cell-based, P. falciparum Indochina, OD700, 1 h, primary screen (AID 1154); conditions: P. falciparum Indochina infected RBC osmotic lysis; higher = more signal, called active from +8 up or from −8 down unless noted
# [14] = plasmodial surface anion channel blockers, osmotic lysis – cell-based, P. falciparum Indochina, OD700, 2 h, primary screen (AID 1155);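 further: lysis reports solute entry through the parasite surface anion channel PSAC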; conditions: P. falciparum Indochina infected erythrocytes; higher = more signal, called active from +8 up or from −8 down unless noted
# [15] = changes in parasitized red cell lysis, either direction – P. falciparum Indochina, OD700, 3 h, PSAC antagonist project, primary screen (AID 1156); conditions: P. falciparum-infected erythrocytes, osmotic lysis; higher = more signal, called active from +8 up or from −8 down unless noted
# [16] = plasmodial surface anion channel blockers, osmotic lysis – cell-based, P. falciparum Indochina, OD700, 18 h, primary screen (AID 1157); conditions: P. falciparum Indochina infected erythrocytes, osmotic lysis OD700, 18 h; higher = more signal, called active from +8 up or from −8 down unless noted
# [17] = S6 kinase pathway phospho-S6 level changes – cell-based, A549, cytoblot, luminescence, serum-stimulated, primary screen (AID 1158); conditions: 5 h, higher = more signal;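 further: serum-stimulated A549 lung adenocarcinoma cells; signal is phosphorylated S6 detected by cytoblot immunostaining with HRP secondary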
# [18] = molecular target: NADPH oxidase 2 (Homo sapiens) (UniProt P04839); experiment: compounds shifting NOX2 Amplex Red fluorescence – cell-based, HEK293-NOX2, PMA-stimulated, NOX inhibitor project, primary screen (AID 1159); conditions: 45 min; higher = more signal, called active from +8 up or from −8 down unless noted; further: test concentration not given here
# NADPH oxidase 2 (Homo sapiens), sequence (P04839 whole entry, looked up): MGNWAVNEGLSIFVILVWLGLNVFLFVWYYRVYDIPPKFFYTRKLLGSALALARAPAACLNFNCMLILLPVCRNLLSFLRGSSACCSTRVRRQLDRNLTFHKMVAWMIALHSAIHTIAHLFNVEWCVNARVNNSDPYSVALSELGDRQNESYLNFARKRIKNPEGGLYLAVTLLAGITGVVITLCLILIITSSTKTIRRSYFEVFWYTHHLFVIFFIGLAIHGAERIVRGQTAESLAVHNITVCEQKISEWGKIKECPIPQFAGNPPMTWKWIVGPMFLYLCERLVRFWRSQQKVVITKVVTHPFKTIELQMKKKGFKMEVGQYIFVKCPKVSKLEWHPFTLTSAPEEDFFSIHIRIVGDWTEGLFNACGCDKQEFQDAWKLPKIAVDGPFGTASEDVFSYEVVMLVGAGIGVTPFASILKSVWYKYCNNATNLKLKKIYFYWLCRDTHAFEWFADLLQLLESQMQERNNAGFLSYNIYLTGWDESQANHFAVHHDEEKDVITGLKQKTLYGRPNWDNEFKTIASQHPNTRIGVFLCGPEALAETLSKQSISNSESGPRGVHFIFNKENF
# [19] = molecular target: NADPH oxidase 4 (Homo sapiens) (UniProt Q9NPH5); experiment: compounds shifting NOX4 Amplex Red fluorescence – cell-based, HEK293-NOX4, tetracycline-induced, NOX inhibitor project, primary screen (AID 1160); conditions: HEK293-NOX4, Amplex Red H2O2 fluorescence, 45 min; higher = more signal, called active from +8 up or from −8 down unless noted
# NADPH oxidase 4 (Homo sapiens), sequence (Q9NPH5 whole entry, looked up): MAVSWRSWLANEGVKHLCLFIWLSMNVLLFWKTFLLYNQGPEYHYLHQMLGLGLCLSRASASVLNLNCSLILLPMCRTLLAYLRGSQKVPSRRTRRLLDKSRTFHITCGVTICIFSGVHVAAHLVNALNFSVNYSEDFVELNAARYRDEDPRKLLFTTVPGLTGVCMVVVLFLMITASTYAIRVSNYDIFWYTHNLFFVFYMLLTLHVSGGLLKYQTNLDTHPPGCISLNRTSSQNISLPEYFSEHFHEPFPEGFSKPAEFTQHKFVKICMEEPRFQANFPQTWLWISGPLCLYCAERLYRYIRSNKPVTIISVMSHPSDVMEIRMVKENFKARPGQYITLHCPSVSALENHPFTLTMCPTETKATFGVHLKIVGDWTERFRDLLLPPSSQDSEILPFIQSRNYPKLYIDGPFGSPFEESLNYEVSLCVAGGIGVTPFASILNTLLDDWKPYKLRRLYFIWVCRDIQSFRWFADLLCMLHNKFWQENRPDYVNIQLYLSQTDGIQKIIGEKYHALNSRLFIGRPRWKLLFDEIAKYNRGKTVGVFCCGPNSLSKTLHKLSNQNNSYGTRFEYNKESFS
# [20] = molecular target: NADPH oxidase 5 (Homo sapiens) (UniProt Q96PH1); experiment: compounds shifting NOX5 Amplex Red fluorescence – cell-based, HEK293-NOX5, NOX inhibitor project, primary screen (AID 1161); conditions: HEK293-NOX5, ionomycin, 45 min, higher = more signal
# NADPH oxidase 5 (Homo sapiens), sequence (Q96PH1 whole entry, looked up): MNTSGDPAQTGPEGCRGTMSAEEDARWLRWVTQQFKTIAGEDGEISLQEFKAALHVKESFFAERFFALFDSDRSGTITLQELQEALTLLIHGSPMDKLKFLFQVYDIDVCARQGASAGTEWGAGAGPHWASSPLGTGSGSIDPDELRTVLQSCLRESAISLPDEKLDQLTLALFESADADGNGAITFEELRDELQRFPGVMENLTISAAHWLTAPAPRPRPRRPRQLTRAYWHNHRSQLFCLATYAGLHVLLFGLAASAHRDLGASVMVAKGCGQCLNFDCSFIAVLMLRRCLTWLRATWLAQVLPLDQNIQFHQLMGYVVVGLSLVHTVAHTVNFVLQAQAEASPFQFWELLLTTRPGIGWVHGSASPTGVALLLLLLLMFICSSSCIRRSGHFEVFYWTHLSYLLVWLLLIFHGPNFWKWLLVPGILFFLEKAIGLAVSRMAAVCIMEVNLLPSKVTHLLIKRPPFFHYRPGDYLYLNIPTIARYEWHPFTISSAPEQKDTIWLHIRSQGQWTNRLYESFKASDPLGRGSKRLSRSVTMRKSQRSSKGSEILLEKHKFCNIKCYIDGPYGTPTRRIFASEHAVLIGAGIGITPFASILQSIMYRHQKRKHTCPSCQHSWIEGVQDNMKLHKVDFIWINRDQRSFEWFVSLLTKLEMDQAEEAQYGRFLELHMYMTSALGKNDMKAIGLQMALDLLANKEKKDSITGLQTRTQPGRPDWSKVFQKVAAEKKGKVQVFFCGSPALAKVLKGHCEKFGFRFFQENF
Compound,composite z-score [1],z-score [2],z-score [3],z-score [4],z-score [5],composite z-score [6],composite z-score [7],composite z-score (Torsin-1A (Homo sapiens) [8]),composite z-score (Torsin-1A (Homo sapiens) [9]),composite z-score [10],z-score [11],composite z-score [12],z-score [13],z-score [14],z-score [15],z-score [16],z-score [17],z-score [18],z-score [19],z-score [20]
C[C@@H]1OC=C2[C@@H](O)[C@H]3O[C@H]3C(=O)[C@]23[C@H]1[C@H]1C2=C([C@@H](O)[C@H]4O[C@H]4C2=O)[C@@H]3O[C@@H]1C,-0.0894,0.612 (inactive),0.389 (inactive),1.01 (inactive),1.04 (inactive),-0.0542,-0.206,0.924,0.419,0.881,-0.418 (inactive),-0.27,-0.531 (inactive),0.407 (inactive),-0.655 (inactive),0.0502 (inactive),0.0176,1.2 (inactive),0.214 (inactive),-0.31
COC(=O)[C@H]1[C@@H](O)[C@@]2(O)c3c(OC)cc(OC)cc3O[C@@]2(c2ccc(OC)cc2)[C@@H]1c1ccccc1,0.226,-4.75 (inactive),-0.638 (inactive),1.82 (inactive),1.43 (inactive),0.442,0.0054,0.0165,0.295,0.683,0.662 (inactive),-0.19,0.253 (inactive),0.0987 (inactive),-0.15 (inactive),-0.219 (inactive),-1.37,0.0111 (inactive),-0.0152 (inactive),0.219
C=C(CC1(CNP(=O)(c2ccccc2)c2ccccc2)CC1)c1ccccc1,0.0774,-0.649 (inactive),0.366 (inactive),-0.182 (inactive),-0.418 (inactive),-0.0187,0.102,-0.27,0.449,-1.31,-0.822 (inactive),0.241,1.41 (inactive),0.453 (inactive),1.07 (inactive),0.519 (inactive),-0.254,-0.335 (inactive),-0.4 (inactive),-2.42
CCCc1cc2c(n1CCO)C(C)C1CN(C(=O)c3ccccc3)C(C)(C(=O)OC)C21 (stereo not given),0.559,-0.938 (inactive),0.251 (inactive),1.74 (inactive),0.444 (inactive),1.04,0.414,0.726,1.02,-0.898,-1.14 (inactive),0.549,2.33 (inactive),0.196 (inactive),0.101 (inactive),0.618 (inactive),-0.199,0.0961 (inactive),-2.55 (inactive),-2.35
CN1CCC(c2ccc(CO)cc2)=CC1c1cccs1 (stereo not given),-0.113,-1.33 (inactive),0.196 (inactive),2.8 (inactive),0.158 (inactive),-0.511,-0.154,0.175,0.367,1.7,-0.0115 (inactive),-0.0111,5.23 (inactive),0.366 (inactive),0.377 (inactive),0.528 (inactive),-0.594,-0.822 (inactive),-1.01 (inactive),-1.21
CCCc1cc2c(n1Cc1ccc(C)cc1)C(C)C1CN(C(=O)c3ccccc3)C(C)(C(=O)OC)C21 (stereo not given),0.667,-2.69 (inactive),0.426 (inactive),1.53 (inactive),1.57 (inactive),1.23,0.643,0.55,1.06,-0.2,-0.692 (inactive),1.33,1.5 (inactive),-0.732 (inactive),0.454 (inactive),-1.81 (inactive),1.39,-0.714 (inactive),-0.757 (inactive),-3.63
COC(=O)[C@@]1(Cc2ccc(F)cc2)[C@H]2c3cc(C(=O)N(C)C)[nH]c3C[C@H]2CN1C(=O)c1ccccc1,0.163,-0.108 [setting not given] (inactive),0.208 (inactive),-0.754 [setting not given] (inactive),-0.0669 [setting not given] (inactive),0.134,0.143 [setting not given],0.181,0.252,-0.879,-0.652 [setting not given] (inactive),0.0738 [setting not given],1.37 [setting not given] (inactive),0.0978 [setting not given] (inactive),0.219 [setting not given] (inactive),0.641 [setting not given] (inactive),-0.393,0.33 [setting not given] (inactive),0.502 [setting not given] (inactive),-0.936
CCCc1cc2c(n1Cc1ccco1)C(C)C1CN(C(=O)c3ccccc3)C(C)(C(=O)OC)C21 (stereo not given),0.326,-2.79 (inactive),0.666 (inactive),0.394 (inactive),0.718 (inactive),1,0.173,0.556,0.944,0.357,-2.11 (inactive),0.439,5.21 (inactive),0.63 (inactive),0.952 (inactive),0.495 (inactive),-0.11,-1.61 (inactive),-6.73 (inactive),-3.84
C[C@@H]1Cc2c(cnc3c2CN(C)CC3)CO1,0.0844,-1.38 (inactive),-0.181 (inactive),-0.258 (inactive),-1.05 (inactive),-0.179,-0.0523,0.742,1.12,1.71,-0.397 (inactive),-0.152,-0.0969 (inactive),-0.0787 (inactive),0.123 (inactive),0.0517 (inactive),-0.0609,1.5 (inactive),0.188 (inactive),-0.719
OCc1ccc(C2=CC(C3CC3)N(Cc3sc4ccccc4c3Cl)CC2)cc1 (stereo not given),0.074,-3.22 (inactive),-0.259 (inactive),7.14 (inactive),-2.05 (inactive),0.337,0.0028,0.771,0.679,1.65,-2 (inactive),0.0253,13.6 (active),2.7 (inactive),0.258 (inactive),1.51 (inactive),-0.627,0.703 (inactive),-1.07 (inactive),-1.55
CCOC(=O)[C@H]1CC=C2C(=O)Oc3ccccc3[C@@H]21,-0.652,-1.22 (inactive),-0.473 (inactive),-0.228 (inactive),1.7 (inactive),-0.521,-0.0405,-2.41,-1.59,-0.528,-0.59 (inactive),-0.106,1.27 (inactive),0.804 (inactive),0.458 (inactive),0.708 (inactive),-0.395,0.00603 (inactive),-0.285 (inactive),-0.275
CCCC[C@@H]1C[C@H]1[C@@H](NP(=O)(c1ccccc1)c1ccccc1)c1ccc(Cl)cc1,0.0234,-0.971 (inactive),-0.451 (inactive),-0.379 (inactive),-0.273 (inactive),0.239,0.157,-1.53,-0.202,-1.29,-1.26 (inactive),0.337,7.22 (inactive),1.78 (inactive),0.394 (inactive),0.788 (inactive),-0.554,-1.87 (inactive),-1.56 (inactive),0.453
COC(=O)[C@@]1(Cc2ccccc2)[C@H]2c3cc(C(=O)N(C)C)[nH]c3C[C@H]2CN1C(=O)c1ccccc1,0.155,-0.167 (inactive),-0.0166 (inactive),-0.368 (inactive),-0.897 (inactive),-0.033,-0.147,-0.816,-0.317,-0.836,-1.41 (inactive),0.802,1.11 (inactive),0.322 (inactive),0.337 (inactive),0.766 (inactive),-0.519,0.434 (inactive),0.0256 (inactive),-3.03
COC(=O)[C@@]1(Cc2ccccc2)[C@H]2c3cc(C(=O)N(C)C)n(C)c3C[C@H]2CN1C(=O)c1ccccc1,0.253,-0.782 (inactive),0.323 (inactive),0.194 (inactive),0.189 (inactive),1.78,0.0091,0.0264,1.51,-0.916,-0.741 (inactive),0.113,1.24 (inactive),0.373 (inactive),0.747 (inactive),0.617 (inactive),0.553,0.294 (inactive),-0.0833 (inactive),-2.5
CN1CCc2nc(CO)c(CO)cc2C1,0.233,-0.0958 (inactive),0.424 (inactive),1.37 (inactive),-0.0826 (inactive),0.0991,0.0442,-0.0701,0.557,0.424,0.0958 (inactive),0.0504,0.297 (inactive),0.538 (inactive),-0.508 (inactive),0.101 (inactive),-0.121,1.62 (inactive),-1.25 (inactive),-0.795
OCc1ccc(C2=CC(c3cccs3)N(Cc3cccc(OC(F)(F)F)c3)CC2)cc1 (stereo not given),0.136,-4.06 (inactive),1.28 (inactive),1.54 (inactive),-0.162 (inactive),-0.0232,-0.0719,0.761,1.16,1.05,-0.915 (inactive),-0.148,3.92 (inactive),1.2 (inactive),-0.18 (inactive),0.822 (inactive),-0.0923,0.655 (inactive),-0.666 (inactive),-1.38
